Shn3 inh set2 = inhibitors of Schnurri-3 3'UTR reporter in osteoblasts | Clone20 osteoblast Shn3 3'UTR firefly luciferase, 24 h | hit rate 0.52% among 360,000 | AID 588674 | inhibition, % at 12.5 µM;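 active = mean inhibition of at least 75% with every replicate also reaching 75%; inconclusive = mean inhibition at least 75% but some replicate below; inactive = mean inhibition below 75%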;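 also: 0% = median of neutral control wells and 100% = pilot-screen positive control compound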
TROY signal inh = blocks TROY-dependent signaling in reporter cells | Q293 LMP1-TROYcd NF-kB luciferase reporter, 4 h | inhibition, % at 10 µM | hit rate 0.98% among 360,000;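 active = compounds whose plate-normalised and pattern-corrected inhibition of the luciferase reporter signal at the single screening dose is 50% or more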
Peg3 promoter = inhibitors of Peg3 promoter. HeLa PEG-Prom luciferase reporter, luminescence, overnight. inhibition, % at 20 µM. hit rate 1.7% among 360,000. AID 588405;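 active = inhibition of at least 50% at 20 µM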
TWEAK-Fn14 inh = TWEAK-Fn14 signaling inhibition. inhibition, % at 10 µM. hit rate 2% among 360,000. TWEAK-stimulated Fn14 reporter cells, luciferase luminescence, 8 h; in the data active = inhibition above about 50%
EBV LMP1 NFkB = reduces LMP1-driven NF-kappaB luciferase signal; hit rate 0.69% among 350,000; LMP1-induced NF-kappaB luciferase reporter cells, luminescence; inhibition, % at 12.5 µM; in the data active = inhibition above about 41%; inconclusive = no clear call, values can overlap the other calls;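 also: 0% = neutral control wells and 100% = reference inhibitor control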
MITF TRPM1 inh = inhibitors of MITF-driven TRPM1 promoter in melanoma cells; AID 488899; inhibition, % at 12.5 µM; hit rate 0.83% among 330,000; SK-MEL-5 TRPM1 promoter luciferase, 24 h;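 active = mean inhibition across replicates of 60% or more, whatever share of single replicates reaches that level; inconclusive = some that reach 60%, reason not given; inactive = mean inhibition across replicates below 60%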
Starred values were filed as active, the others as inactive. Only some compounds are listed: those with a hit (about 4.1% of all), similar ones and a draw of the others.

Results for OCC1(CCc2ccccc2)CCCN(CCCc2ccccc2)C1 (stereo not drawn) ?
Shn3 inh set2: 10; TROY signal inh: 24; Peg3 promoter: 3; TWEAK-Fn14 inh: -9; EBV LMP1 NFkB: -13; MITF TRPM1 inh: -4

Results for CN(C)CCCNC(=O)C[C@H]1C[C@H](C(=O)N2CCCCC2)[C@@]2(C)c3[nH]c4cc(-c5ccco5)ccc4c3CCN2C1=O ?
Shn3 inh set2: -26; TROY signal inh: -19; Peg3 promoter: 65*; TWEAK-Fn14 inh: -18; EBV LMP1 NFkB: -4; MITF TRPM1 inh: -19

What do the screens show for `Cc1c(NC(=O)c2ccc([N+](=O)[O-])o2)cccc1-c1nc2ncccc2o1`?
Shn3 inh set2: 42; TROY signal inh: 13; Peg3 promoter: 83*; TWEAK-Fn14 inh: 23; EBV LMP1 NFkB: 0; MITF TRPM1 inh: 78*

What do the screens show for `CC(/C=C(\NC(=O)c1ccccc1)C(=O)N=Nc1c(O)[nH]c2ccc(C)cc12)=C\c1ccccc1`?
Shn3 inh set2: 19; TROY signal inh: -29; Peg3 promoter: 53*; TWEAK-Fn14 inh: 38; EBV LMP1 NFkB: 12; MITF TRPM1 inh: 11

What do the screens show for `CCC(C)(C)n1nnnc1C(c1ccccc1F)N1CCN(C(=O)c2ccco2)CC1` (stereo not drawn)?
Shn3 inh set2: -49; TROY signal inh: -2; Peg3 promoter: 3; TWEAK-Fn14 inh: 1; EBV LMP1 NFkB: -9

Results for O=C(Nc1nc(-c2ccc(S(=O)(=O)N3CCOCC3)cc2)cs1)c1ccccc1 ?
Shn3 inh set2: 32; TROY signal inh: 53*; Peg3 promoter: 27; TWEAK-Fn14 inh: 85*; EBV LMP1 NFkB: 33; MITF TRPM1 inh: 20

Results for O=C(CCCc1nc(-c2ccccc2Cl)no1)NC1CCCC1 ?
Shn3 inh set2: 73; TROY signal inh: 52*; Peg3 promoter: 39; TWEAK-Fn14 inh: 92*; EBV LMP1 NFkB: 23; MITF TRPM1 inh: 76*

How did CC1CN(c2cc(=O)n(-c3ccccc3)c(=O)[nH]2)CC(C)O1 (stereo not drawn) do in these assays?
Shn3 inh set2: -37; TROY signal inh: -3; Peg3 promoter: 7; TWEAK-Fn14 inh: 2; EBV LMP1 NFkB: 61*; MITF TRPM1 inh: 6

How did CC1CCCCC1NC(=O)c1cccc(N2C(=O)C3C4C=CC(C4)C3C2=O)c1 (stereo not drawn) do in these assays?
Shn3 inh set2: 30; TROY signal inh: 9; Peg3 promoter: 6; TWEAK-Fn14 inh: 19; EBV LMP1 NFkB: 10; MITF TRPM1 inh: -4

What do the screens show for `CC(C)c1ccc(OCc2cccc(C(=O)N/N=C/c3cccnc3)c2)cc1`?
Shn3 inh set2: 20; TROY signal inh: -7; Peg3 promoter: -138; TWEAK-Fn14 inh: -13; EBV LMP1 NFkB: 63*; MITF TRPM1 inh: 2

What do the screens show for `CC(=O)C1=C(c2cccc([N+](=O)[O-])c2)N(C(C)=O)n2c(C)nnc2S1`?
Shn3 inh set2: 19; TROY signal inh: -5; Peg3 promoter: -88; TWEAK-Fn14 inh: 60*; EBV LMP1 NFkB: -2; MITF TRPM1 inh: 0

What do the screens show for `CC1=NOC(=O)/C1=C/c1ccc(-c2ccc(Cl)cc2)o1`?
Shn3 inh set2: inconclusive; TROY signal inh: 78*; Peg3 promoter: 102*; TWEAK-Fn14 inh: 73*; EBV LMP1 NFkB: -9; MITF TRPM1 inh: 99*

How did CCOC(=O)c1c(-c2ccccc2)oc2ccc(OCC)cc12 do in these assays?
Shn3 inh set2: 9; TROY signal inh: -24; Peg3 promoter: -12; TWEAK-Fn14 inh: 1; EBV LMP1 NFkB: -6; MITF TRPM1 inh: -2

What do the screens show for `Cc1ccc(NC(=O)c2cc(C)n(-c3cccc(C)c3)c2C)cc1`?
Shn3 inh set2: -4; TROY signal inh: 44; Peg3 promoter: -243; TWEAK-Fn14 inh: 37; EBV LMP1 NFkB: -62; MITF TRPM1 inh: -21

Results for COc1cccc2sc3ccc(C#CC4(O)CCCCC4)cc3c(=O)c12 ?
Shn3 inh set2: -86; TROY signal inh: 77*; Peg3 promoter: -162; TWEAK-Fn14 inh: 35; EBV LMP1 NFkB: -35; MITF TRPM1 inh: -102

How did COc1cc(OC)cc(-c2oc(=O)c3cc(OC)c(OC)cc3c2C(F)(F)F)c1 do in these assays?
Shn3 inh set2: -1; TROY signal inh: 4; Peg3 promoter: 18; TWEAK-Fn14 inh: 2; EBV LMP1 NFkB: -4; MITF TRPM1 inh: 70*

Results for CCc1ccc(C(=O)COC(=O)c2cc([N+](=O)[O-])ccc2N2CCOCC2)cc1 ?
Shn3 inh set2: 42; TROY signal inh: -10; Peg3 promoter: 20; TWEAK-Fn14 inh: 5; EBV LMP1 NFkB: 10; MITF TRPM1 inh: 24

How did COc1ccc(-c2cc3nc(NCc4ccc(C)cc4C)n(C)c(=O)c3s2)cc1OC do in these assays?
Shn3 inh set2: 11; TROY signal inh: 26; Peg3 promoter: 4; TWEAK-Fn14 inh: 76*

How did COc1cccc(/C=N/NC(=O)c2cc3c(OC)ccc(OC)c3[nH]2)c1O do in these assays?
Shn3 inh set2: 94*; TROY signal inh: -1; Peg3 promoter: 52*; TWEAK-Fn14 inh: -7; EBV LMP1 NFkB: 15; MITF TRPM1 inh: 21

Results for COc1ccc(/C=N/OCc2ccc(Br)cc2)c(OC)c1 ?
Shn3 inh set2: -17; TROY signal inh: -55; Peg3 promoter: -77; TWEAK-Fn14 inh: -23; EBV LMP1 NFkB: 0; MITF TRPM1 inh: -38

Results for O=C(O)c1cc(S(=O)(=O)Nc2ccc3c(c2)OCCO3)c(Cl)cc1Cl ?
Shn3 inh set2: 38; TROY signal inh: 83*; Peg3 promoter: 20; TWEAK-Fn14 inh: 91*; EBV LMP1 NFkB: 23; MITF TRPM1 inh: 13

What do the screens show for `CN(C)S(=O)(=O)c1ccc(Nc2nc(C3CC3)nc3c2nnn3Cc2ccccc2Cl)cc1`?
Shn3 inh set2: 69; TROY signal inh: 49; Peg3 promoter: 40; TWEAK-Fn14 inh: 87*; EBV LMP1 NFkB: 8; MITF TRPM1 inh: 37

Results for CC(CNC(=O)[C@@H](Cc1ccccc1)NC(=O)CC[C@H]1O[C@@H](n2ccc(=O)[nH]c2=O)[C@H](O)[C@@H]1O)c1ccccc1 (stereo partly drawn) ?
Shn3 inh set2: 8; TROY signal inh: -17; Peg3 promoter: -6; TWEAK-Fn14 inh: -1

What do the screens show for `CCC(OC(=O)c1ccco1)C(=O)NC1CCCC1` (stereo not drawn)?
Shn3 inh set2: 4; TROY signal inh: 8; Peg3 promoter: -8; TWEAK-Fn14 inh: 14; EBV LMP1 NFkB: 5; MITF TRPM1 inh: 4

What do the screens show for `Cc1sc(NC(=O)Cc2ccc3c(c2)OCO3)nc1-c1ccc2c(c1)CCN2C(=O)c1ccc(F)cc1`?
Shn3 inh set2: 57; TROY signal inh: -8; Peg3 promoter: -2; TWEAK-Fn14 inh: 1; EBV LMP1 NFkB: 24; MITF TRPM1 inh: 13

How did O=C(c1ccc2c(c1)C(=O)N(CCCO)C2=O)c1ccc2c(c1)C(=O)N(CCCO)C2=O do in these assays?
Shn3 inh set2: 15; TROY signal inh: 15; Peg3 promoter: 10; TWEAK-Fn14 inh: 5; EBV LMP1 NFkB: 3; MITF TRPM1 inh: 2

Source: PubChem BioAssay (several laboratories)
